The campaign covered roughly 350,000 compounds. About 31,000 (8.9%) were called active. About 15% were inconclusive and are not listed. The list comes from a sample in which actives are over-represented; it also holds similar structures and randomly drawn compounds. A call without a number means that no potency is given here. Values without a mark were called inactive. The call rests on the fitted dose curve; in most records, active means well fitted inhibition curve with a large enough effect; inconclusive means small, poorly fitted or top-dose-only effect; inactive means no such curve, though single readings can be large or run the other way.
Potency means the concentration at half of the fitted maximal effect.

Histone-lysine N-methyltransferase EHMT2 (Homo sapiens), sequence (Q96KQ7 913-1193 limits assumed): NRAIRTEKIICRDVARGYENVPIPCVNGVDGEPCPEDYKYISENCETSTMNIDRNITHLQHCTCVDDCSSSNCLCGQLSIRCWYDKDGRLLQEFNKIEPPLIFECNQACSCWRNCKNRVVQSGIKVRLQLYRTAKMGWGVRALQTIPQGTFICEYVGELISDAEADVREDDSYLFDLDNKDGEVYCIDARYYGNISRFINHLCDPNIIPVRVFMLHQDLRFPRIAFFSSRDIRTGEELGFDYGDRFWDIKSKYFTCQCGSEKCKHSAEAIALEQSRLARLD

The assay has as its target Histone-lysine N-methyltransferase EHMT2 (Homo sapiens) (UniProt Q96KQ7). In words: qHTS Assay for Inhibitors of Histone Lysine Methyltransferase G9a. Further: nearly all actives have a fitted effect of over 75% in size. Particulars: G9a H3K9 monomethylation, AlphaScreen, 2 h; series mostly up to 59 µM. From the text: Methylated lysines, on the N-terminal tails of histone proteins serve as epigenetic markers to recruit factors that can then modify local chromatin structure to lead to functional consequences. G9a and other members of the SUV39 family of the SET domain-containing superfamily of histone lysine methyltransferases (HMT) have been identified to specifically methylate Lys9 of histone H3 (H3K9). G9a catalyzes the mono- and di-methylation of H3K9 in mammalian euchromatic regions, where the resulting H3K9me2 is indicative of transcriptional repression. […] The inhibition of G9a will result in transcriptional activation and work synergistically with DNA methyltransferase and histone deacetylase inhibitors, to kill cancer cells. This qHTS assay for identification of G9a inhibitors is a chemiluminescence based AlphaScreen (PerkinElmer). Methylation of biotinylated-histone peptide is measured through specific antibody-based detection, in conjunction with streptavidin-coated donor and anti-IgG antibody-coated acceptor beads. The method is particularly well suited for detection of inhibitors acting by the desired histone peptide competitive mechanism and is applicable to testing other HMTs. Although AlphaScreen has significant advantages with its utility in a variety of epigenetic target assays, the primary screening data provided in this deposition should be used with caution due to the prevalence of screening artifacts. An AlphaScreen counterscreen is highly recommended to be run against any putative actives to eliminate non specific artifacts. Alternatively, one can use other AlphaScreen assays in PubChem to filter out promiscuous hits. Quinn et al. A chemiluminescence-based method for identification of histone lysine methyltransferase inhibitors. Mol Biosyst 6(5): 782-8. 2010. PMID: 20567762 [2] Baell,Holloway. New substructure filters for removal of pan assay interference compounds (PAINS) from screening libraries and for their exclusion in bioassays. J Med Chem. 53(7):2719-40. 2010. PMID: 20131845 NIH Molecular Libraries Probe Production Network [MLPCN] NIH Chemical Genomics Center [NCGC] Structural Genomics Consortium (SGC) NIH Grant: 5U54 MH084681-02
To each well of a 1,536w plate, 2ul of HMT enzyme (final 20nM) were added, using a nanoliter dispenser. The G9a- and GLP-inhibitor BIX-01294 (CID: 25150857) are used as an intraplate control, with a 16-point titration in duplicate. A Kalypsys pin-tool transferred 23nl of library compound solution in DMSO to each well. Following a 15 min incubation of enzyme with compounds at room temperature, 1ul mixture of b-H3K9 peptide substrate (final 500nM) and SAM cofactor (final 20uM) were added. Reactions were allowed to proceed at room temperature for 2 hours. Methylated b-H3K9 peptide product was detected with 0.5 ug/mL rabbit polyclonal anti-monomethyl histone H3K9 antibody (Abcam Inc., Cambridge, MA) and 20 ug/mL each streptavidin-coated donor and anti-rabbit IgG acceptor AlphaScreen beads. Antibody and beads were added in a 1ul dispense, for a final volume of 4ul, and plates were incubated, protected from the light, for 10 min at room temperature. Microplates were then read on an EnVision multilabel plate reader using the 1,536 plate HTS AlphaScreen aperture (excitation time 80 ms, measurement time 240 ms).
As for `CCNC(=S)N(CCc1c(C)[nH]c2ccc(C)cc12)Cc1ccco1`, the Potency was 50.1 µM (active).
As for `O=C(CSc1ncc(-c2ccccc2)[nH]1)Nc1ccc(F)cc1F`, the Potency entry is “inactive”.
Same read-out and setting: as for `CCCNC(=O)CCC(=O)N1Cc2ccccc2Oc2ncccc21`, the entry is “inactive”; as for `COc1cc(OC)c(NC(=O)C2CCCN2C(=O)OCc2ccccc2)cc1Cl` (configuration not stated), “inactive”.
Still for that read-out and setting: as for `CC(CCO)Nc1nc2c([nH]1)c(=O)n(C)c(=O)n2C` (configuration not stated), the entry is “inactive”.
As to `CCOCCCNC(=O)c1cc2c(=O)n3ccccc3nc2s1`, the Potency result is “inactive”.
Turning to `O=C(NCCCO)C(=O)Nc1c2c(nn1-c1ccc(F)cc1)CSC2`, the Potency is 11.2 µM (active).
On the same count and under the same terms, as for `COc1cc(C=O)c(Br)cc1OCC(=O)NCc1ccccc1`, the entry is “inactive”.
With `CC(C)c1ccc(NC2CCCN(C(=O)c3ccncc3)C2)cc1` (configuration not stated), the Potency result is “inactive”.
Regarding `CC1CCN(C(=O)/C(=C\c2ccccc2)NC(=O)c2ccccc2)CC1`, the activity, negative = inhibition was 4.64% [at 102 µM].
For `CCOc1ccc(C(=O)Nc2ccc3nc4c(c(Nc5ccccc5OC)c3c2)CCCC4)cc1`, the Potency result was “inactive”.
Turning to `O=C(c1cccs1)N1CCN(C(=O)N2CCOCC2)CC1`, the Potency result is “inactive”.
Regarding `COc1ccccc1-n1c(=S)[nH]c2c(sc(=S)n2-c2ccc(C)cc2C)c1=O`, the Potency is 7.94 µM (active).
As to `CCOC(=O)N1CCN(C(c2cccnc2)c2ccc3cccnc3c2O)CC1` (configuration not stated), the Potency is 0.316 µM (active).
Consider `CN(C)C(CNC(=O)c1cccc(S(=O)(=O)Nc2ccc(Br)cc2)c1)c1ccco1` (configuration not stated), for which the Potency is 50.1 µM (active).
Regarding `CCOC(=O)c1cc2c(=O)n3ccccc3nc2n(CC2CCCO2)c1=NC(=O)c1ccccc1F` (configuration not stated), the Potency result is “inactive”.
Still for that read-out and setting: as for `COc1ccc(-c2cc(C(=O)N(C)Cc3ccccc3)c3ccccc3n2)cc1`, the entry is “inactive”.
With `Cc1ccc(Cl)cc1N1CCN(C(=O)C2CCC(CNS(=O)(=O)c3cccs3)CC2)CC1` (configuration not stated), the Potency result is “inactive”.
As for `Cc1cc(NC(=O)c2cccc(N3C(=O)CCC3=O)c2)no1`, the Potency result is “inactive”.
Consider `CN(C)S(=O)(=O)c1cccc(NC(=O)Cc2ccsc2)c1`, for which the activity, negative = inhibition was -2.27% [at 102 µM].
For `Cc1ccc(-n2nc(C)c3c(C)cc(=O)n(CC(=O)Nc4ccc(C(C)C)cc4)c32)cc1`, the Potency entry was “inactive”.
The same measure, in the same setting: as for `O=C(CN1CCN(c2ccccc2)CC1)Nc1ccc(F)cc1`, the entry is “inactive”.
The same measure, in the same setting: as for `Cc1ccc(NC(=O)c2cc(S(=O)(=O)NCCC3=CCCCC3)ccc2F)cc1C`, the entry is “inactive”.
For `CCOC(=O)C1CCN(S(=O)(=O)c2cc(F)ccc2OC)CC1`, the Potency entry is “inactive”.
As for `Cc1ccc(S(=O)(=O)CCC(=O)Nc2nnc(CC(C)C)s2)cc1`, the Potency result was “inactive”.
`CCOCCCNC(=S)Nc1ccc2nc(N3CCN(CC)CC3)cc(C)c2c1`: the Potency was 31.6 µM (active).
Turning to `Cc1cc(=O)[nH]c(SCC(N)=O)c1C#N`, the activity, negative = inhibition is 9.52% [at 2.33 µM].
As for `Cc1csc(=Nc2ccccc2)n1CCO`, the Potency is 28.2 µM (active).
Take `COc1ccc(CCNC(=O)COC(=O)c2cc(=O)c3ccccc3o2)cc1`: the activity, negative = inhibition was 21.3% [at 12.7 µM].
For the molecule `COc1ccc(CCN2C(=O)N(c3cccc(OC)c3)C(=O)C2CC(=O)Nc2ccccc2)cc1` (configuration not stated), the Potency result was “inactive”.
For `CC(C)Oc1ccc(S(=O)(=O)N2CCOCC2)cc1NC(=O)C1CCCC1`, the Potency result was “inactive”.
Regarding `NC(=O)c1ccc(Nc2ccc3nonc3c2[N+](=O)[O-])cc1`, the Potency was 56.2 µM (active).
`Cc1ccccc1-n1c(SCC(=O)NCc2cccs2)nnc1-c1ccncc1`: the Potency entry was “inactive”.
Regarding `Cc1cccc(Cn2c(CN3CCC(C(=O)NCc4ccccc4Cl)CC3)cc3ccccc32)c1`, the Potency result is “inactive”.
Take `O=C(NCc1ccco1)c1nn2cccnc2c1Cl`: the activity, negative = inhibition is -46.5% [at 102 µM].
For `CCO/C=C1\C(=O)N(c2ccc(OCC)cc2)C(=O)c2ccccc21`, the Potency is 31.6 µM (active).
Turning to `COC(=O)c1ccc(C2C(C(=O)Nc3ccccc3)=C(C)Nc3nc4ccccc4n32)cc1` (configuration not stated), the Potency entry is “inactive”.
Same read-out and setting: as for `Cc1oc2ccc(O)c(CN3CCC(C)CC3)c2c1C(=O)Nc1ccccc1`, the entry is “inactive”.
Turning to `Oc1ccccc1-c1nc2ccc(Cl)cn2c1Nc1ccc2c(c1)OCCO2`, the Potency result is “inactive”.
In the case of `O=C(/C=C/c1ccc(N2CCOCC2)cc1)c1ccccc1`, the Potency entry is “inactive”.
Regarding `COc1ccc(S(=O)(=O)N2CCCCC2)cc1NC(=O)c1cc([N+](=O)[O-])ccc1N1CCOCC1`, the Potency result was “inactive”.
For the molecule `O=S(=O)(c1ccccc1)N1CCC(c2ccccc2)CC1`, the activity, negative = inhibition is 0.779% [at 2.33 µM].
With `CCN(C(=O)CSc1nnc(-c2ccc(OC(F)F)cc2)n1N)C1CCS(=O)(=O)C1` (configuration not stated), the Potency entry was “inactive”.
Take `COc1ccc2c3c(c(=O)oc2c1)C1O[C@](CCCCN2C(=O)c4ccccc4C2=O)(Cc2c1ccc1ccccc21)O3`: the activity, negative = inhibition is -1.18% [at 2.33 µM].
For the molecule `O=C(NCCCn1ccnc1)C(=O)c1cn(CC(=O)N2CCCCCC2)c2ccccc12`, the Potency entry was “inactive”.
For the molecule `COc1cc2c(cc1OC)C(/C=C/c1ccco1)=NCC2`, the Potency is 50.1 µM (active).
Regarding `CCOc1ccc(CCNC(=O)Cn2nc(CC)n3c(cc4sc(CC)cc43)c2=O)cc1OCC`, the Potency entry is “inactive”.

These data come from PubChem BioAssay AID504332 (National Center for Advancing Translational Sciences (NCATS), 2011).
